Screens (PubChem)
HIV RNase H inh-1 = inhibitors of HIV-1 reverse transcriptase RNase H | P04585 | actives 1.9% (n = 65,000) | inhibition, % at 10 µM | RT-RNase H RNA/DNA duplex cleavage, fluorescence; in the data active = inhibition above about 50%
HIV RNase H inh-2 = confirmation of HIV-1 reverse transcriptase RNase H inhibitors; shares compounds with HIV RNase H inh-1; Recombinant RT RNase H, fluorescent RNA/DNA duplex cleavage; inhibition, % at 10 µM; actives 39% (n = 1,000); AID 651; in the data active = inhibition above about 48%; inconclusive = no clear call, values can overlap the other calls
Starred values were filed as active, the others as inactive; ? = inconclusive. Only a selection was taken, and hits are over-represented in it overall.

SMILES	HIV RNase H inh-1	others
Cc1ccc(C2C(C#N)=C(N)SC(N)=C2C#N)o1	80.3*	HIV RNase H inh-2=?
CNC(=O)c1nnn(Cc2ccccc2)c1NC(=O)C(F)(F)F	1.0
CCOC(=O)c1sc(NC(=O)C2CCCO2)c(C(=O)OCC)c1C (configuration not stated)	23.3
S=C(Nc1ccccn1)c1ccccn1	73.3*	HIV RNase H inh-2=68.4*
CCn1c(C)nc2cc(S(=O)(=O)N3CCCCC3)ccc21	-23.4
COc1cccc(NC(=O)N2CCN(Cc3nc4ccccc4c(=O)[nH]3)CC2)c1	-0.2
COC(=O)c1ccc(Oc2c(C)oc3c(CN4CCN(C)CC4)c(O)ccc3c2=O)cc1	4.3
COc1ccc(S(=O)(=O)Nc2ccc(O)c3ccccc23)cc1	92.3*	HIV RNase H inh-2=56.8*
Cc1ccc2c(SCC(=O)NCc3ccco3)nc(-c3ccc(F)cc3)nc2c1	75.1*	HIV RNase H inh-2=54.8*
O=C(CN1CCCCC1)Nc1cccc(Br)c1	-23.9
CC(C)c1cc(C(=O)N2CCN(C(c3ccccc3)c3ccccc3)CC2)no1	73.8*	HIV RNase H inh-2=49.5
O=C(c1cc(-c2ccco2)on1)N1CCN(C(c2ccccc2)c2ccccc2)CC1	-8.8
Cn1c(-c2ccccc2)cc2c3no[n+]([O-])c3ccc21	-6.4
O=C(OCn1nnc2ccccc2c1=O)c1ccc2c(=O)n3c(nc2c1)CCC3	-16.2
CC(=O)Oc1cc2oc(=O)c3c(c2cc1Cl)CCC3	-12.3
CC(C)(C)OC(=O)N1CCC[C@H]1c1nnc(SCc2ccccc2F)o1	-12.0
O=C(CS(=O)(=O)Cc1ccccc1)Nc1nc2c(s1)CCCC2	-5.2
CC1CCN(C(=O)c2ccc(NC(=O)C3CCCO3)cc2)CC1 (configuration not stated)	1.2
CCCc1cc(C(=O)Nc2sc3c(c2C(=O)OCC)CCCC3)no1	25.9
Cc1nn(Cc2ccc(Cl)cc2)c(C)c1NC(=O)c1cc(-c2ccco2)on1	-43.5
O=C(c1cccc(COCC(F)(F)C(F)F)c1)N1CCN(c2ccccc2)CC1	-5.7
CCCn1c2c(c(O)c(C(=O)Nc3ccc(C)cn3)c1=O)CCCC2	0.8
Nc1nc(C(=O)N2CCOCC2)nn1S(=O)(=O)c1ccccc1	1.3
CCOc1ccccc1-c1nc(-c2ccc(NC(=O)c3ccc(Br)o3)cc2)no1	6.7
CCOC(=O)CCc1c(C)c(C#N)c2nc3ccccc3n2c1-n1ccnc1	0.1
SMILES	HIV RNase H inh-1	others
Cc1ccc2c(c1)N(CC(=O)NCCc1c[nH]c3ccccc13)C(=O)CO2	6.1
O=C(c1ccccc1S(=O)(=O)NCc1ccccc1)N1CCCC1	-16.2
COc1ccc(NC(=O)NC(C(F)(F)F)C(F)(F)F)cc1	-5.9
CC1CCC(NC(=O)CN2C(=O)C3CCCN3c3ncc(Cl)cc32)CC1 (configuration not stated)	13.4
C1CNCCNCCCNCCNC1	-3.7
CCn1c2ccccc2c2nc3cc(S(=O)(=O)N4CCOCC4)ccc3nc21	98.3*	HIV RNase H inh-2=52.1*
Nc1c(C(=O)N2CCOCC2)sc(=S)n1-c1ccccc1	94.5*	HIV RNase H inh-2=64.6*
CCOC(=O)N1CCN(C(=O)CSc2cc(C)nc3c(-c4ccccc4OC)c(C)nn23)CC1	-1.4
CCOC(=O)c1sc(NC(=O)C(CC)Sc2nnc3c4ccccc4n(CC)c3n2)nc1C (configuration not stated)	25.5
Cc1cc(C)c(C#N)c(SCC(=O)OC2CCCCC2)n1	-43.7
CCOc1ccc2sc(NS(=O)(=O)c3ccc(OC)c(OC)c3)nc2c1	-17.0
Cc1nn(C)c(C)c1S(=O)(=O)N1CCCC(C(=O)NCC2COc3ccccc3O2)C1 (configuration not stated)	5.1
CCCCOCP(=O)(CCCC)COCCCC	-1.7
O=C1NC(Cc2c[nH]c3ccccc23)C(=O)N1CCOc1ccccc1 (configuration not stated)	-13.9
O=C1c2ccccc2C(=O)N1SC1CCCCC1	80.2*	HIV RNase H inh-2=4.9
O=C(CSc1nc2ccccc2[nH]1)Nc1ccccc1N1CCOCC1	-2.7
COc1cc(-c2nnc3sc(-c4cccs4)nn23)cc(OC)c1OC	11.0
COc1ccc(C2CC(=O)N3CN(c4ccc(C)c(Cl)c4)CSC3=C2C#N)cc1 (configuration not stated)	20.8
COc1ccc(S(=O)(=O)N2Cc3ccccc3CC2C(=O)Nc2nccs2)cc1OC (configuration not stated)	-0.8
CSCCC(C(=O)Nc1ccc2c(c1)OCO2)N1C(=O)c2ccccc2C1=O (configuration not stated)	0.7
CN(C)CCCN1C(=O)C(=O)/C(=C(/O)c2ccc3c(c2)OCO3)C1c1cccnc1 (configuration not stated)	-1.3
Cc1sc2nc(SCC(=O)NCc3ccco3)n(CCc3ccccc3)c(=O)c2c1C	82.1*	HIV RNase H inh-2=58.7*
COc1ccc(-c2cc(C(=O)Nc3c(C)nn(Cc4ccc(Cl)cc4)c3C)no2)cc1	62.0*	HIV RNase H inh-2=-5.6
C=C(C)n1c(=O)[nH]c2ccccc21	-10.2
O=C1CC(N2CCC(c3nc4ccccc4s3)CC2)C(=O)N1 (configuration not stated)	1.9
SMILES	HIV RNase H inh-1	others
CCCOC(=O)NC(CC)COC(=O)Nc1cc(C)ccc1C (configuration not stated)	92.6*	HIV RNase H inh-2=-0.5
COc1cccc(C2C(C#N)=C(N)Oc3c2oc(CO)cc3=O)c1OC (configuration not stated)	-5.3
CCc1ccccc1NC(=O)CN1C(=O)C2CCCN2c2ncc(Cl)cc21 (configuration not stated)	-3.1
CC(=O)c1ccc(OCC(O)CN2CCN(CCO)CC2)cc1 (configuration not stated)	-3.5
CCC(Oc1ccccc1)C(=O)Nc1ccc(-c2nnc(-c3ccco3)o2)cc1 (configuration not stated)	11.1
CCc1ccccc1N1CSC2=C(C#N)C(c3ccccc3F)CC(=O)N2C1 (configuration not stated)	89.1*	HIV RNase H inh-2=58.7*
Cc1ccc(-c2nc(CSCC(=O)NCc3cccnc3)c(C)o2)cc1	-6.8
Cn1c(-c2ccc3c(c2)OCO3)cnc1NCc1cccc(Cl)c1	-2.2
CCc1nc2ccccc2n1CCC(C)C	-44.7
c1ccc2nc3c(nc2c1)c1ccccc1n3CCN1CCOCC1	-29.5
c1cncc(-c2nn3c(-c4ccncc4)nnc3s2)c1	46.4
c1ccc(-c2nn3c(-c4ccco4)nnc3s2)nc1	-2.8
C=CCn1c(SC2CCOC2=O)nc2scc(C3CC3)c2c1=O (configuration not stated)	-10.0
COC(=O)c1cc(-c2ccc(OC)c(OC)c2)on1	-4.0
CCOC(=O)c1c(C)oc2c1c(C=NCc1ccccn1)c(O)c1ccccc12	-42.9
Clc1ccc(C(c2nnnn2C2CCCC2)N2CCSCC2)cc1 (configuration not stated)	-3.0
